# HepG2 viability = counter-screen for TGF-b inhibitors: cytotoxicity in HepG2 cells | 410,000 compounds, 0.76% hits | AID 588856 | HepG2 CAGA-GFP viability, ATP luminescence, 18 h | Potency, µM (doses to about 46.1 µM), for the others: top-dose activity change, negative = cytotoxicity, usual class: cytotoxic; further: potency means the concentration at half of the fitted maximal effect
#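 HepG2 CAGA-GFP cells (1000/well, DMEM with 1% FBS) received compound, then TGF-beta at 500 pg/mL final, and were incubated 18 hours at 37 degrees C. Viability was read by CellTiter-Glo luminescence. Media-only wells were set as complete cell-killing and DMSO as no toxicity.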
# ATXN viability = reduces viability in counter-screen for ATXN expression inhibitors. Potency, µM (series often up to 56.7 µM), hits mostly cytotoxic. S2 cells (HEK-293 line with an ATXN2-luciferase reporter) viability, CellTiter-Fluor protease fluorescence, 24 h. 400,000 compounds, 0.49% hits; further: potency means the concentration at half of the fitted maximal effect; nearly all actives have a fitted effect of over 40% in size
# ATXN2 expr inh = reduces ATXN2 reporter expression in HEK-293 cells; HEK-293 ATXN2-luciferase reporter, luminescence, 24 h; Potency, µM (series often up to 57 µM), for the others: at the top dose activity change, negative = inhibition, most hits filed as inhibitors; 360,000 compounds, 0.72% hits; AID 1745845; further: potency means the concentration at half of the fitted maximal effect; on the % scale 0 is the no-effect control and ±100 the full control effect; nearly all actives have a fitted effect of over 55% in size
#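 ATXN2-luciferase reporter cells (luciferase flanked by upstream and downstream ATXN2 gene portions) were treated 24 h at 37 °C with compounds at up to 57 uM. SteadyGlo luminescence gave expression; GF-AFC fluorescence gave viability.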
# TGFb SMAD3 inh = TGF-b pathway inhibition | Potency, µM (highest dose often 46.1 µM), inactives show at the highest dose activity, negative = inhibition, hits mostly inhibitors | 410,000 compounds, 1.2% hits | HepG2 CAGA-GFP TGF-b/SMAD3 reporter, GFP fluorescence, 18 h; TGF-beta stimulated, 500 pg/mL final; further: potency means the concentration at half of the fitted maximal effect; on the % scale 0 is the no-effect control and ±100 the full control effect; nearly all actives have a fitted effect of over 65% in size
#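 Read-out: total well GFP (ex488/em500-530) summed from mean per-cell fluorescence. Cells: HEPG2 CAGA-GFP, 1% FBS DMEM, 18 h at 37 degrees C with 500 pg/mL final TGF-beta. Unstimulated wells served as the full-inhibition control; stimulated DMSO wells = 0%.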
# DRD3 antagonist = D3 dopamine receptor (human) antagonism; max response, negative = inhibition, %; 360,000 compounds, 2.5% hits; P35462; D3R cells, DiscoveRx beta-arrestin luminescence, antagonist mode; active compounds read low; in the data active means max response below about -50%; inconclusive means no clear call, values can overlap the other calls; further: on the % scale 0 is the no-effect control and ±100 the full control effect
# Target sequence (P35462 whole entry, looked up): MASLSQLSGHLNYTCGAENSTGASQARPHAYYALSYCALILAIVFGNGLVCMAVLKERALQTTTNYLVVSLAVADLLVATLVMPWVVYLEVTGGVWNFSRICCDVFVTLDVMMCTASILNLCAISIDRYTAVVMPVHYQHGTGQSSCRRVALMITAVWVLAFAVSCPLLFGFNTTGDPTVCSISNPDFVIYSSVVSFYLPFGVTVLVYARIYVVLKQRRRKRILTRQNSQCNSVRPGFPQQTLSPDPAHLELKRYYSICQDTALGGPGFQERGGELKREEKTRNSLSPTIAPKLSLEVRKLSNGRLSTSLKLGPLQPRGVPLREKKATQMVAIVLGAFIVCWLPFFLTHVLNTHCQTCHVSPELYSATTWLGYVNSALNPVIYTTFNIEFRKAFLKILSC
#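 Cells plated overnight at 1500 cells/well, then exposed to library compounds with dopamine controls for 90 minutes at 37 degrees C. DiscoveRx reagent added for 30–60 minutes at room temperature; luminescence read, quantitative HTS format.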
# DRD3 agonist = activates the human D3 dopamine receptor; P35462; D3R DiscoveRx beta-arrestin cells, luminescence, 90 min; max activation, %; 410,000 compounds, 0.58% hits; in the data active means max activation above about 30%; further: 0% is about no effect
#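 Agonist mode: compounds and dopamine controls were applied to plated cells for 90 min at 37 degrees C after an overnight attachment at 1500 cells/well. Luminescent read-out followed 30 - 60 minutes at room temperature with DiscoveRx detection reagent.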
# Starred values were filed as active, the others as inactive; i = inactive; ? = inconclusive; / = not tested or not shown; ! = a repeat was not active. A selection: hits, their analogues and other compounds. The true share with any hit is near 4.7%. Unless noted, the call rests on the fitted dose curve; in most records, active means well fitted curve in the direction sought with a large enough effect; inconclusive means small, poorly fitted or top-dose-only effect, or another doubt; inactive means no such curve, though single readings can be large; an effect the other way counts as inactive or inconclusive.
SMILES,HepG2 viability,ATXN viability,ATXN2 expr inh,TGFb SMAD3 inh,DRD3 antagonist,DRD3 agonist
O=C(NCCN1CCOCC1)c1cnn(-c2nccc(-c3ccccc3F)n2)c1C1CC1,/,i,/,/,/,/
O=[N+]([O-])c1ccccc1S(=O)(=O)Oc1ccccc1/C=N/n1cnnc1,-2.6%,i,1.2%,-3.2%,-2.6,4.0
O=C(NCC1CCCO1)c1ccccc1OCc1ccc(F)cc1 (centres undefined),-5.6%,?,3.0%,-10.8%,-65.9*,-5.2
O=C(COc1ccccc1)OCc1cc(=O)n2nc(C3CC3)sc2n1,11.8%,i,6.6%,18.7%,/,74.2*
O=C(Cc1cccs1)Nc1nc2c(s1)CCCC2,-27.5%,i,79.5%,18.7%,-11.2,-15.7
CCC(CC)C(=O)OCc1cc(=O)n2nc(C3CC3)sc2n1,13.9%,i,0.6%,0.7%,/,45.1*
CCOc1ccc(S(=O)(=O)c2cc3cccc(OCC)c3oc2=O)cc1,-2.8%,i,10.8%,-7.0%,/,-4.4
O=S(=O)(c1ccc(C(F)(F)F)cc1)N1CCN(c2nc(-c3ccccc3)nc3ccccc23)CC1,-1.3%,/,/,2.3%,/,/
O=S(=O)(c1cccs1)N1CCCc2cccc(O)c21,-0.8%,i,-6.7%,-3.1%,-72.7*,-3.1
Cc1cc(OCC(O)CN2CCN(c3ccccn3)CC2)cc(C)c1Cl (centres undefined),-0.5%,i,-5.3%,-13.3%,-3.0,51.0*
COc1ccc(C(CNC(=O)Cc2ccccc2F)N2CCCCC2)cc1 (centres undefined),7.9%,i,6.0%,-1.4%,?,-32.6
COc1ccnc2c1CCCCC2S(=O)c1nc2ccccc2[nH]1 (centres undefined),/,i,38.5%,/,/,/
COc1ccc(C(CNC(=O)c2cc3ccccc3o2)N2CCCC2)cc1 (centres undefined),-7.1%,i,-20.7%,6.3%,-84.1*,-29.6
CCC1Nc2ncnc(N3CCOCC3)c2N(Cc2ccccc2)C1=O (centres undefined),-1.9%,i,1.3%,?,-4.7,-19.1
CCN(CC)C(=S)Nc1ccc(C(=O)OC)cc1,6.8%,i,-7.4%,23.4%,6.3,-0.9
Cc1[nH]c2ccccc2c1C(c1c[nH]c2ccccc12)c1c(C)[nH]c2ccccc12,-46.8%,/,/,15.8µM*,/,/
COc1cc(NC(=O)Nc2nc(C(N)C3CCCCC3)cs2)cc(OC)c1OC (centres undefined),11.2µM*,?,?,?,13.9,-7.7
O=C(NCCO)c1cccc(-c2cnc3c(Nc4cccc(OC(F)(F)C(F)F)c4)nccn23)c1,-58.1%,31.6µM*,?,?,23.6,3.2
Cc1noc(/C=C/c2cccs2)c1S(=O)(=O)N1CCC(C(=O)Nc2ccc(F)c(Cl)c2)CC1,-24.2%,/,/,6.31µM*,/,-7.5
C=C1SC(Nc2c(C)cccc2C)=NC12CCCCC2,-32.2%,i,-32.8%,?,-16.6,-5.8
CCS(=O)(=O)c1ncc(Cl)c(C(=O)Nc2ccc(C)cc2)n1,-98.0%,/,?,?,-130.4*,-19.9
Cc1ccc(CS(=O)(=O)c2cn(CC(=O)N(C)c3ccccc3)c3ccccc23)cc1,-25.5%,/,/,-11.0%,/,0.3
Cc1ccc(OCC(=O)Nc2ccc(S(=O)(=O)Nc3ncccn3)cc2)c(C(C)(C)C)c1,-20.2%,i,5.0%,-3.1%,/,-3.5
CCOC(=O)C1CCN(Cc2cnc(Oc3ccc(N)cc3)s2)CC1,-20.9%,i,10.2%,0.8%,-13.0,0.6
Cn1c(SCc2nc3ccccc3c(=O)[nH]2)nc2ccccc21,-20.2%,i,-16.6%,?,-17.4,-2.3
SMILES,HepG2 viability,ATXN viability,ATXN2 expr inh,TGFb SMAD3 inh,DRD3 antagonist,DRD3 agonist
COc1ccc(C[C@H]2CN3C(=NC[C@@H]3C(C)C)N2CCNC(=O)c2ccc(C)c(Br)c2)cc1,-59.6%,/,?,?,-64.3*,-55.0
CC[C@@H](C)[C@H](CNC)NC[C@@H](Cc1cccc2ccccc12)NCCc1cccc(C(F)(F)F)c1,-110.2%,35.5µM*,-22.3%,?,-7.4,-10.7
Cc1ccc(/C=C2\CCOC2=O)cc1,3.0%,i,17.3%,-3.4%,4.9,2.9
Cc1cc(Br)cc(/C=N/NC(=O)c2ccc3c(c2)OCO3)c1O,1.78µM*,?,/,5.62µM*,-22.1,-8.4
CC1CCN(C(=O)CSc2nc(-c3ccc(C(C)C)cc3)no2)CC1,53.3%,?,-23.8%,75.3%,/,9.6
COc1ccc(CNC(=O)c2cnn(-c3ccc(C)cc3)c2-n2cccc2)cc1OC,-17.2%,/,/,?,/,2.0
OC(c1ccc(Cl)cc1)c1ncc(-c2cccc(C(F)(F)F)c2)[nH]1 (centres undefined),10µM*,i,?,?,?,-8.6
COC(=O)Cc1ccc(N(Cc2ccccc2F)S(=O)(=O)c2ccc(Cl)cc2)cc1,-7.5%,i,-32.8%,?,-55.7*,-7.4
CCN(C/C=C/c1ccccc1OC)Cc1ccccc1,-5.7%,i,-25.9%,-3.2%,-81.9*,-24.7
COc1ccc(Nc2cc(C)nc3ccc(OC)cc23)cc1,-27.8%,i,?,-28.9%,-23.6,5.0
COC(=O)c1sccc1NC(=O)COc1ccc(C)cc1,-3.3%,i,0.5%,-2.0%,-74.9*,-2.7
C[C@]12c3[nH]c4cc(-c5ccco5)ccc4c3CCN1C(=O)[C@@H](CC(=O)NCC13CC4CC(CC(C4)C1)C3)C[C@@H]2C(=O)N1CCCCC1,-39.7%,?,?,?,-18.3,-61.9
Cn1c(=O)c2c3c(sc2n2c(SCC(N)=O)nnc12)CC(C(C)(C)C)CC3 (centres undefined),12.6µM*,i,-10.9%,0.9%,12.2,7.0
CCCS(=O)(=O)N1CCCC(C(=O)NCCc2ccc(Cl)cc2)C1 (centres undefined),16.2%,i,2.0%,-0.4%,-63.1*,-7.6
CN(C)CCCNC(=O)/C(=C\c1ccc(-c2ccc(Br)cc2)o1)NC(=O)c1ccccc1,11.2µM*,i,?,?,-22.1,-7.9
CCN(CC)CCCNC(=S)N1CCN(c2nc(-c3ccc(F)cc3)cs2)CC1,-37.1%,?,?,?,-52.2*,-7.2
CC1CC(C)CN(CCCOc2ccccc2[N+](=O)[O-])C1 (centres undefined),-9.4%,i,-9.8%,-3.0%,?,-7.4
CC[N+](C)(C)c1ccc(/C=C/c2ccncc2)cc1,-15.9%,/,/,34.7%,/,/
COc1ccc(/C=N/NC(=O)c2ccco2)cc1Cn1nc(C)cc1C,1.9%,i,14.4%,9.9%,7.1,0.9
